The whole screen tested about 48,000 compounds, of which about 13,000 (27%) showed an effect of 50% or more. This is one part of the list.
System: Wolbachia pipientis
Test: Anti-Wolbachia Cell-Based Screen
Format: functional
Parameters: scale not given: in the data most compounds retested in dose-response had high values
Settings: 5 µM

Row | SMILES | Percent Effect
1 | CCN1CCOCC2(CCCN(C(=O)c3ccncc3F)C2)C1.O=C(O)C(F)(F)F (stereo not drawn) | 92.47%
2 | O=C1CO[C@H]2CN(C3CCOCC3)C[C@H]2N1Cc1ccccn1 | -4.247%
3 | O=C(O)C(F)(F)F.O=C(O)C(F)(F)F.O=C1N(c2cccnc2)CCC12CCCN(Cc1ccoc1)C2 (stereo not drawn) | -1.124%
4 | Cc1nn(CCNC(C)Cn2ccnc2)c(C)c1Cl (stereo not drawn) | -2.201%
5 | COc1ncccc1CN1CC[C@H]2O[C@H](c3nnc(C)o3)CC[C@H]21 | -0.9405%
6 | Oc1cccc(CN2C[C@H]3CC[C@@H]2CN(Cc2ccncc2)C3)c1 | -4.265%
7 | CC(C)(C)CC(=O)N1C[C@H]2CCN[C@H]2C1 | 123.1%
8 | O=C(NC[C@H]1C[C@@H]2CCN1C[C@@H]2CN1CCCCC1)c1ccco1 | 3.904%
9 | N#Cc1ccc(C(=O)NS(=O)(=O)c2ccc(C#N)c(Cl)c2)cc1 | -4.058%
10 | CN(C)Cc1cncc2c1CCN(Cc1cnn(C)c1)C2.Cl.Cl.Cl | -9.802%
11 | O=C(O)C(F)(F)F.O=C(O)C(F)(F)F.c1ccc(O[C@@H]2CO[C@@]3(CCCN(CC4CCOCC4)C3)C2)nc1 | -10.07%
12 | Cc1cc(CN2CC[C@H]3OCC[C@@]3(C(=O)NC(C)C)C2)no1.O=C(O)C(F)(F)F | 2.849%
13 | COc1cc(N2C[C@H]3CCN(CCN4CCCC4)C[C@H]3C2)ncn1.O=C(O)C(F)(F)F.O=C(O)C(F)(F)F | -9.875%
14 | Cn1cc(CN2CC[C@H]3CO[C@H](CNc4ncccn4)[C@H]3C2)cn1.O=C(O)C(F)(F)F.O=C(O)C(F)(F)F | -23.96%
15 | Cc1cc(CN2C[C@H]3CC[C@@H]2CN(Cc2[nH]cnc2C)C3)on1 | 1.495%
16 | O=C(O)CC(O)(CC(=O)O)C(=O)O.O[C@@]1(c2ccccn2)CC[C@H]2CN(Cc3cccc(Cl)c3Cl)C[C@H]21 | -2.173%
17 | CN1CCN(Cc2ccoc2)Cc2cccnc21 | -15.03%
18 | O=C(O)C(F)(F)F.c1ccc(N2CCCC3(CCN(Cc4ccsc4)C3)C2)nc1 (stereo not drawn) | 92.47%
19 | Cc1nn(C)c(C)c1C(C(=O)O)N1CC=C(c2ccccc2)CC1 (stereo not drawn) | -20.97%
20 | COCCN1CCN(Cc2cccnc2)[C@H]2CS(=O)(=O)C[C@H]21 | 6.429%
21 | CCCc1nc(N2CCCN3CCC[C@H]3C2)c2cnn(C)c2n1 | 64.99%

Row | SMILES | Percent Effect
22 | CCOC(C)c1noc(CN(C)C(=O)C2C(C)(C)C2(C)C)n1 (stereo not drawn) | 12.97%
23 | COCCN1C[C@@H]2COC[C@@H](CC(=O)NCc3cccnc3)[C@@H]2C1.O=C(O)C(F)(F)F.O=C(O)C(F)(F)F | 24.5%
24 | CCC(CC)NCC(C)Oc1cccnc1 (stereo not drawn) | 18.13%
25 | O=C(O)C(F)(F)F.O=C1[C@H]2CN(Cc3cccs3)C[C@H]2CN1c1cncnc1 | 0.1136%
26 | Cc1ccc2c(n1)N(C)CCN(Cc1cnn(C)c1)C2 | 75.85%
27 | CCCN(CC)c1cc(C2CCNCC2)nc(C)n1 | 112.1%
28 | O=C(c1ccc(C2CCCN2)s1)N1CCN2CCC1CC2 (stereo not drawn) | 11.12%
29 | Fc1cnc(N2CC3(CCN(CC4CC4)C3)C2)nc1.O=C(O)C(F)(F)F | 6.625%
30 | CCN1CCOCC2(C1)CN(C(=O)c1c(C)noc1C)CCO2 (stereo not drawn) | 103.8%
31 | Cc1ccc([C@]2(O)CC[C@H]3CN(Cc4ccncc4)C[C@H]32)nc1 | 139.7%
32 | c1ccc(O[C@@H]2CC[C@H]3[C@H]2OCCN3Cc2ccsc2)nc1 | -6.73%
33 | CC(C)OCCNC1(c2ccc(F)cc2)CCOCC1 | 3.648%
34 | CCN1CCN(C(=O)Cc2ccc(S(=O)(=O)C(F)F)cc2)CC1 | -2.606%
35 | CCOC[C@@H]1CC[C@H]2[C@H](CCN2Cc2c(C)noc2C)O1.O=C(O)C(F)(F)F | 3.079%
36 | Cc1noc([C@]23COC[C@H]2CN(C(C)C)C3)n1.O=C(O)C(F)(F)F | -9.217%
37 | COc1c(CNCCc2c[nH]c3cc(F)ccc23)c(C(C)C)nn1C | 79.98%
38 | CNS(=O)(=O)CC(=O)NC(C)Cc1cccc(Cl)c1 (stereo not drawn) | -8.41%
39 | CS(=O)(=O)N1CCC(Nc2ccc(C#N)c(C(F)(F)F)c2)CC1 | -23.63%
40 | CC(C)(C)n1cc(C2=CCN(CCNC(=O)c3ccccc3)CC2)cn1 | -2.502%
41 | Cc1nc(CC(=O)N2CCN(Cc3ccc(C#N)cc3)CC2)cs1 | -1.564%
42 | O=C(O)C(F)(F)F.O=C1[C@H]2CN(Cc3ccc(F)cc3)C[C@H]2CN1c1cncnc1 | -0.4188%

Row | SMILES | Percent Effect
43 | COCCO[C@@H]1C[C@H]2CN(C(=O)c3cccnc3)CCN2C1 | -1.303%
44 | CC(C)CNC(=O)N1C[C@@H]2CCCN[C@@H]2C1 | -10.44%
45 | COC[C@]12COC[C@H]1CN(Cc1cccnc1OC)C2 | 3.857%
46 | O=C1Nc2ccccc2CC12CCCN2Cc1ccccn1 (stereo not drawn) | 100.2%
47 | CC(C)NC(=O)[C@H]1C[C@@H]2[C@@H](C1)OCCN2Cc1ccncc1 | -4.174%
48 | COc1ccccc1CC(=O)N(CCN1CCOCC1)Cc1ccco1 | 0.5032%
49 | N#Cc1ccc(NCCc2n[nH]c(=O)[nH]2)cc1Cl | -5.304%
50 | COCCN1CCC12CCN(C(=O)c1ccc(C)nc1)C2.O=C(O)C(F)(F)F (stereo not drawn) | 107.4%
51 | c1cnc(NC[C@H]2OC[C@@H]3CCN(Cc4ccncc4)C[C@@H]32)nc1 | 115%
52 | C[C@@H]1CN2C[C@H](O)CC2CN1Cc1ccncc1 (stereo partly drawn) | 148.8%
53 | CN1C(=O)C2(CCNCC2)c2cc(F)ccc21.Cl | -10.96%
54 | O=C(O)C(F)(F)F.O=C([C@@H]1C[C@@H]2CCN(Cc3ccccn3)C[C@H]2O1)N1CCCO1 | -15.19%
55 | COCCN1CCC2(COCc3cnc(-c4ccccc4)nc32)C1.O=C(O)C(F)(F)F (stereo not drawn) | 89.12%
56 | FC1(F)CCNCC12CCN(c1cccnc1)C2.O=C(O)C(F)(F)F.O=C(O)C(F)(F)F (stereo not drawn) | -21.44%
57 | Cc1ccc(N2C[C@@H]3CN(Cc4ccsc4)CCO[C@@H]3C2)nn1.O=C(O)C(F)(F)F.O=C(O)C(F)(F)F | -3.128%
58 | O=C1Nc2ccccc2CC12CCCN2Cc1cccnc1 (stereo not drawn) | 106.6%
59 | Cc1nc(CN2CCOC3(CCCC3)C2)oc1C | 98.63%
60 | CN1CCN(c2ccc(F)cc2C(N)=O)CC1 | 129.8%
61 | COCC(=O)NC[C@H]1C[C@@H]2CCN1C[C@@H]2CN(C)c1ccccc1 | -6.027%
62 | CC(C(=O)N1CCCC1)N1CCCN(C(=O)Oc2ccccc2)CC1 (stereo not drawn) | 21.65%
63 | O=C(O)C(F)(F)F.c1cc(CN2CC[C@@H]3CN(c4cnccn4)C[C@@H]3C2)ccn1 | 126.3%

Row | SMILES | Percent Effect
64 | Cc1ccc(CC(=O)N2CCN(CC(O)c3ccccc3)CC2)cn1 (stereo not drawn) | -5.029%
65 | COc1ccc(CCN)cc1-c1ccc(C(N)=O)cc1 | -8.06%
66 | CN1CCCC(c2n[nH]c3ncccc23)C1 (stereo not drawn) | -5.321%
67 | Cl.O=C(C1CC=CC1)N1CCC2(CC1)CNCCO2 | -11.15%
68 | c1c[nH]c2nc(C3CCNCC3)nc-2c1 | 118.5%
69 | CCOC(=O)[C@@H]1[C@@H](c2ccccc2)CN2CCN(C(=O)N(C)C)C[C@H]12 | 91.13%
70 | O=C(COc1ccccc1)N1C[C@@H](O)[C@H](N2CCCC2)C1.O=CO | 3.295%
71 | COc1ccc(CCN)cc1-c1ccc(S(C)(=O)=O)cc1 | -7.949%
72 | c1ccc(COC[C@@]23CCC[C@@H]2CN(Cc2ccccn2)C3)nc1 | -0.5697%
73 | CC[C@H](C)[C@@H](CO)NC(C)Cc1ccc(F)cc1 (stereo partly drawn) | 95.88%
74 | CN1CCC2(COCc3cnc(N4CCOCC4)nc32)C1.O=C(O)C(F)(F)F (stereo not drawn) | -0.9764%
75 | CN1CCN(C(=O)c2cn(Cc3ccccc3)c3ncccc23)CC1 | 129.1%
76 | O=C(c1ccc2c(c1)OCO2)N1CCC(C(=O)O)(c2ccccc2)CC1 | 117.1%
77 | O=S(=O)(c1cccc(Cl)c1)N1C[C@@H]2CCN[C@@H]2C1 | -5.104%
78 | O=C(C[C@@H]1COC[C@H]2CN(CC3CC3)C[C@@H]12)NCc1cccnc1.O=C(O)C(F)(F)F.O=C(O)C(F)(F)F | 86.58%
79 | CCS(=O)(=O)N1CCOC2(CCCN(Cc3ccccn3)C2)C1.O=C(O)C(F)(F)F (stereo not drawn) | 109.8%
80 | COc1cc(CNCC(O)c2ccc(F)c(F)c2)cc2c1OCO2 (stereo not drawn) | -3.918%
81 | COCCNC(=O)[C@@]12CCO[C@@H]1CCN(Cc1c(C)noc1C)C2.O=C(O)C(F)(F)F | -6.3%
82 | COCC(=O)N1CC[C@H]2[C@H]1CCN2CC(C)C | -1.269%
83 | CC(=O)N1CC2(CCNCC2)c2cc(C)ccc21 | -30.16%

Source: ChEMBL document CHEMBL3988442, “University of Dundee, Small-Polar-MMV Screening Library” (2021)
